Data: PubChem BioAssay
Active and inactive are the calls of the source. Unless noted, no rule for the calls is given here.

How the values were obtained:
[1] = test system: Wnt5a (protein binding on small-molecule microarray); test: small molecules binding Wnt5a protein – biophysical, small-molecule microarray, 635/667 nm fluorescence, primary screen (AID 1142); conditions: 635 nm fluorescence, higher = more signal;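 also: fluorescence read at 667 nm with signal to noise per printed feature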
[2] = ATP-based viability of Huh7 replicon cells – cell-based, CellTiter-Glo luminescence, basal, 48 h, cytotoxicity control for HCV replication inhibitor project, primary screen (AID 1143); conditions: higher = more signal, called active from +8 up or from −8 down;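 also: Huh7 hepatoma cells carrying a hepatitis C replication reporter with no stimulus; test concentration not given here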
[3] = Pseudomonas biofilm growth suppression – PAO1 strain, BacTiter-Glo luminescence, LB-PBS, primary screen (AID 1144); conditions: P. aeruginosa PAO1 biofilm, 12 h, higher = more signal
[4] = basal CRE-LacZ reporter activity in PC12 – cell-based, unstimulated, primary screen (AID 1145); conditions: no forskolin, luminescence, 4.5 h, higher = more signal, called active from +8 up or from −8 down
[5] = forskolin-driven CRE-LacZ activity in PC12 – cell-based, CRE-LacZ reporter, forskolin-stimulated, primary screen (AID 1146); conditions: luminescence, 4.5 h, higher = more signal, called active from +8 up or from −8 down;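 also: PC12 cells with 6xCRE LacZ reporter stimulated by forskolin 10 µM; beta-galactosidase reporter signal reflecting CREB driven transcription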
[6] = biological target: Streptavidin (Streptomyces avidinii) (UniProt P22629); test: compounds binding control protein streptavidin – biophysical, small-molecule microarray, 635/667 nm fluorescence, artefact control for SMM compound annotation, primary screen (AID 1147); conditions: higher = more signal;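 also: signal reflects streptavidin binding to arrayed compounds as a control protein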
Streptavidin (Streptomyces avidinii), sequence (P22629 whole entry, looked up): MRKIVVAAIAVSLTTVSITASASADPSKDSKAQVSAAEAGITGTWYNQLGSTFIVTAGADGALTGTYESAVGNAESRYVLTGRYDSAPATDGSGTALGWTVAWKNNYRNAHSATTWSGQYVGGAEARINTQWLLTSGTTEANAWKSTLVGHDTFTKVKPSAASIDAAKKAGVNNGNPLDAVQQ

[7] = probe aInhba binding on compound microarray – biochemical, small-molecule microarray, 635/667 nm fluorescence, primary screen (AID 1148); conditions: higher = more signal;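 also: score merges 667nm spot fluorescence with signal-to-noise for antibody binding to printed compounds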
Torsin-1A (Homo sapiens) [8] = biological target: Torsin-1A (Homo sapiens) (UniProt O14656); test: TOR1A wild-type binding on microarray – cell lysate, small-molecule microarray, lysate, 635/667 nm, primary screen (AID 1149); conditions: COS7 hTOR1A-WT lysate, 635 nm fluorescence, higher = more signal
Torsin-1A (Homo sapiens), sequence (O14656 whole entry, looked up): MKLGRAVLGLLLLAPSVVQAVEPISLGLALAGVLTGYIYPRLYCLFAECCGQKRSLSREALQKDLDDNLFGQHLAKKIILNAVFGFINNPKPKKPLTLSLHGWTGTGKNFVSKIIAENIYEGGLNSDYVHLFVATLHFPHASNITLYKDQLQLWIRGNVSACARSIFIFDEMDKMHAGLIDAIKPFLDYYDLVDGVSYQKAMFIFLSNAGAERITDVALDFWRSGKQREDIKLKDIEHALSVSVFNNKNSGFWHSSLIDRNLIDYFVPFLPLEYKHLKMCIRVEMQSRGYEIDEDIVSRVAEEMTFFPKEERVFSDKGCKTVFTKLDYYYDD

Torsin-1A (Homo sapiens) [9] = biological target: Torsin-1A (Homo sapiens) (UniProt O14656); test: torsin A mutant lysate binding on microarrays – cell lysate, small-molecule microarray, COS7 lysate, 635/667 nm fluorescence, primary screen (AID 1150); conditions: COS7 hTOR1A mutant lysate, 635 nm fluorescence, higher = more signal;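 also: score pools 667 nm emission and signal to noise measuring lysate protein binding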
[10] = test system: Sonic hedgehog protein (Shh); test: Sonic hedgehog microarray binding compounds – biochemical, small-molecule microarray, 635/667 nm fluorescence, primary screen (AID 1151); conditions: 635 nm fluorescence, higher = more signal;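 also: Shh protein binding to compounds spotted on small-molecule microarray slides; score combines spot fluorescence intensity with signal-to-noise across triplicate slides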
[11] = optical density shifts of acrAB sulA E. coli – strain DRC41, OD650, 48 h, E. coli filamentation inducer project, primary screen (AID 1152); conditions: higher = more signal, called active from +8 up or from −8 down;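 also: E. coli MC1000 strain DRC41 lacking acrAB efflux pump and sulA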
[12] = probe aLefty1 binding on compound microarray – biochemical, small-molecule microarray, 635/667 nm fluorescence, primary screen (AID 1153); conditions: higher = more signal;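 also: score merges spot fluorescence with signal-to-noise ratio from the scanned slide images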
[13] = plasmodial surface anion channel blockers, osmotic lysis – cell-based, P. falciparum Indochina, OD700, 1 h, primary screen (AID 1154); conditions: P. falciparum Indochina infected RBC osmotic lysis, higher = more signal, called active from +8 up or from −8 down
[14] = plasmodial surface anion channel blockers, osmotic lysis – cell-based, P. falciparum Indochina, OD700, 2 h, primary screen (AID 1155);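 also: lysis reports solute entry through the parasite surface anion channel PSAC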; conditions: P. falciparum Indochina infected erythrocytes, higher = more signal, called active from +8 up or from −8 down
[15] = changes in parasitized red cell lysis, either direction – P. falciparum Indochina, OD700, 3 h, PSAC antagonist project, primary screen (AID 1156); conditions: P. falciparum-infected erythrocytes, osmotic lysis, higher = more signal, called active from +8 up or from −8 down
[16] = plasmodial surface anion channel blockers, osmotic lysis – cell-based, P. falciparum Indochina, OD700, 18 h, primary screen (AID 1157); conditions: P. falciparum Indochina infected erythrocytes, osmotic lysis OD700, 18 h; higher = more signal, called active from +8 up or from −8 down
[17] = S6 kinase pathway phospho-S6 level changes – cell-based, A549, cytoblot, luminescence, serum-stimulated, primary screen (AID 1158); conditions: 5 h, higher = more signal;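 also: serum-stimulated A549 lung adenocarcinoma cells; signal is phosphorylated S6 detected by cytoblot immunostaining with HRP secondary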
[18] = biological target: NADPH oxidase 2 (Homo sapiens) (UniProt P04839); test: compounds shifting NOX2 Amplex Red fluorescence – cell-based, HEK293-NOX2, PMA-stimulated, NOX inhibitor project, primary screen (AID 1159); conditions: 45 min, higher = more signal, called active from +8 up or from −8 down; also: test concentration not given here
NADPH oxidase 2 (Homo sapiens), sequence (P04839 whole entry, looked up): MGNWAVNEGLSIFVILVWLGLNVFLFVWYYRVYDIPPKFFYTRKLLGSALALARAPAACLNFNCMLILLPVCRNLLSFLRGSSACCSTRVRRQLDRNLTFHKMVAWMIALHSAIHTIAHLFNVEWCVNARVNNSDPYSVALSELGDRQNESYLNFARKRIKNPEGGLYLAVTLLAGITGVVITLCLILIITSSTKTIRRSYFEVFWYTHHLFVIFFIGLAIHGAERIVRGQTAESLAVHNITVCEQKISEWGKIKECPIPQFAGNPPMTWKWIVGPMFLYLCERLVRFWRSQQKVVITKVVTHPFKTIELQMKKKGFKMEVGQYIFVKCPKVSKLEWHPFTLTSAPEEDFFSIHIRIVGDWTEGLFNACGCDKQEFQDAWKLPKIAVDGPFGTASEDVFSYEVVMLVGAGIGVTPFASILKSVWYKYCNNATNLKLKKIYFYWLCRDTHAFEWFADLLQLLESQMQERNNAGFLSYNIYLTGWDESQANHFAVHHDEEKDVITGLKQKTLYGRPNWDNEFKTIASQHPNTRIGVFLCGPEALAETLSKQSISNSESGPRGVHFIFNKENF

[19] = biological target: NADPH oxidase 4 (Homo sapiens) (UniProt Q9NPH5); test: compounds shifting NOX4 Amplex Red fluorescence – cell-based, HEK293-NOX4, tetracycline-induced, NOX inhibitor project, primary screen (AID 1160); conditions: HEK293-NOX4, Amplex Red H2O2 fluorescence, 45 min; higher = more signal, called active from +8 up or from −8 down
NADPH oxidase 4 (Homo sapiens), sequence (Q9NPH5 whole entry, looked up): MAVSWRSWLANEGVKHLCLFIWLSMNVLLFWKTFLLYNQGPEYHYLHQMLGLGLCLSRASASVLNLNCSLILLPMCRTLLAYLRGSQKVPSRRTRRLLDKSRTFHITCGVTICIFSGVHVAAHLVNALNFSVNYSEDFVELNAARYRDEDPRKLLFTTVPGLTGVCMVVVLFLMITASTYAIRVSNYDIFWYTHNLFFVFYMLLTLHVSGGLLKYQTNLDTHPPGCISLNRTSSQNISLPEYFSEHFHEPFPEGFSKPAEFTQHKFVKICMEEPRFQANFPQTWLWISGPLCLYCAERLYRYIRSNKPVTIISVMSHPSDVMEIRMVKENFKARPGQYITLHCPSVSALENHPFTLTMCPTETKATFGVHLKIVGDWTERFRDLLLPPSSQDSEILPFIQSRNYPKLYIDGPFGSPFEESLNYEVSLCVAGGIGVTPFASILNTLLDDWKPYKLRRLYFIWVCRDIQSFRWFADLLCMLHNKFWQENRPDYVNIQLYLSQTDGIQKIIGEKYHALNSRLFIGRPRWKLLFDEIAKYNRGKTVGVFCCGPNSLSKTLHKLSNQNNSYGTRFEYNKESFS

[20] = biological target: NADPH oxidase 5 (Homo sapiens) (UniProt Q96PH1); test: compounds shifting NOX5 Amplex Red fluorescence – cell-based, HEK293-NOX5, NOX inhibitor project, primary screen (AID 1161); conditions: HEK293-NOX5, ionomycin, 45 min, higher = more signal
NADPH oxidase 5 (Homo sapiens), sequence (Q96PH1 whole entry, looked up): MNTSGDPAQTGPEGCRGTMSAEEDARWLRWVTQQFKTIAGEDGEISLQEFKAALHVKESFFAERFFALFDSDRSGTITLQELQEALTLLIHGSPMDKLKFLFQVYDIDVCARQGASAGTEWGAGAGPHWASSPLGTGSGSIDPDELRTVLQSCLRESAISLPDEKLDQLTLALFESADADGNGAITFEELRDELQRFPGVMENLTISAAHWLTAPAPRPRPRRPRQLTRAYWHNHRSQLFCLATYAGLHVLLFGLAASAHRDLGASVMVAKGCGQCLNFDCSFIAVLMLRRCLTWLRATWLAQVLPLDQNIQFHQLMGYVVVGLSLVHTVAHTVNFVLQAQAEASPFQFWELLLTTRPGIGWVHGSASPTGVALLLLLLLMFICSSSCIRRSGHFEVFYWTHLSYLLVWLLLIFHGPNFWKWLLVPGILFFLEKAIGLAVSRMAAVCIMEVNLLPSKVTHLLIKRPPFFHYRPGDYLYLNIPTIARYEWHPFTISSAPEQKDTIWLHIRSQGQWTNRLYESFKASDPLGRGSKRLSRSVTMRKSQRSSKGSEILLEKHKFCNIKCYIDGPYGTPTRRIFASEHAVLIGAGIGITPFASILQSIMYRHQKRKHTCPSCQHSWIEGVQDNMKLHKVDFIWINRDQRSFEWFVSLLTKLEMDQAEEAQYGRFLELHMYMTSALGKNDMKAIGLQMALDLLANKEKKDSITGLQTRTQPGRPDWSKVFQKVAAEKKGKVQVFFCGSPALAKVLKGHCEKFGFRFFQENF

SMILES | composite z-score [1] | z-score [2] | z-score [3] | z-score [4] | z-score [5] | composite z-score [6] | composite z-score [7] | composite z-score (Torsin-1A (Homo sapiens) [8]) | composite z-score (Torsin-1A (Homo sapiens) [9]) | composite z-score [10] | z-score [11] | composite z-score [12] | z-score [13] | z-score [14] | z-score [15] | z-score [16] | z-score [17] | z-score [18] | z-score [19] | z-score [20]
CN1C(=O)C2C(C1=O)C1C=C(CCCO)C2C(C2CC2)N1Cc1cc2c(cc1Br)OCO2 (stereo not given) | 0.0949 | -1.57 (inactive) | -0.0766 (inactive) | 1.26 (inactive) | 2.6 (inactive) | 0.838 | 0.0569 | 1.2 | 1.5 | 0.265 | -0.541 (inactive) | 0.0041 | 3.48 (inactive) | 0.68 (inactive) | 0.3 (inactive) | 0.307 (inactive) | -0.188 | -0.84 (inactive) | -0.389 (inactive) | -0.349
C=C(CCCC)C(=O)CC[C@H](OC(=O)c1ccccc1-c1ccccc1C(=O)O)c1ccccc1OCCO | -0.131 | -0.397 (inactive) | -0.447 (inactive) | 5.04 (inactive) | 5.73 (inactive) | -0.759 | -0.179 | 1.03 | 0.221 | 2.07 | 0.509 (inactive) | -0.0984 | 8.58 (active) | 1.56 (inactive) | 1.82 (inactive) | 0.944 (inactive) | -0.27 | 3.25 (inactive) | 0.0107 (inactive) | -1.15
COC(=O)[C@@]1(Cc2ccc(OC)cc2)[C@H]2c3cc(C(=O)N4CCCC4)n(Cc4ccc(S(C)(=O)=O)cc4)c3C[C@H]2CN1C(=O)c1ccccc1 | 0.21 | -0.86 (inactive) | -0.0122 (inactive) | -0.185 (inactive) | -0.755 (inactive) | 1.73 | 0.102 | 0.272 | 0.422 | -1.12 | -1.08 (inactive) | 0.315 | 2.29 (inactive) | 0.326 (inactive) | 0.6 (inactive) | 0.617 (inactive) | -0.688 | 0.385 (inactive) | -0.389 (inactive) | -1.7
C=CCNC(=O)[C@@H]1[C@H]2C(=O)O[C@H](c3ccccc3)[C@H](c3ccccc3)N2[C@H](c2ccc(OCCO)cc2)[C@@]12C(=O)N(C(=O)OCCOC)c1ccc(C#CCCO)cc12 | 0.85 | -3.32 (inactive) | -0.594 (inactive) | -0.375 (inactive) | 0.0859 (inactive) | 0.712 | -0.0521 | 0.625 | 0.582 | 1.17 | 3.11 (inactive) | 0.503 | 4.81 (inactive) | 0.343 (inactive) | -0.38 (inactive) | -1.47 (inactive) | 2.25 | 1.3 (inactive) | 0.821 (inactive) | -0.573
[N-]=[N+]=NCc1ccccc1C[C@@]1(C(=O)N2CCCCC2)N=C(c2ccc(OCCCO)cc2)O[C@@H]1c1ccccc1CN=[N+]=[N-] | 0.599 | -4.29 (inactive) | 0.87 (inactive) | -0.114 (inactive) | 0.872 (inactive) | 0.721 | 0.153 | 0.362 | -0.0699 | -0.306 | 0.464 (inactive) | 0.254 | 27.5 (active) | 19.6 (active) | 3.4 (inactive) | 2.31 (inactive) | -0.276 | -1.29 (inactive) | -0.467 (inactive) | -0.859
CC(C)=CCCC(C)=CC(O)C1C=CC2C(=O)N(c3ccccc3)C(=O)C2N1Nc1ccccc1F (stereo not given) | 0.151 | -2.83 (inactive) | -1.45 (inactive) | -0.0228 (inactive) | 0.358 (inactive) | 1.17 | 0.0047 | -0.216 | -0.0306 | 0.396 | 0.404 (inactive) | -0.233 | 1.7 (inactive) | -0.389 (inactive) | -0.391 (inactive) | -0.789 (inactive) | -0.162 | -0.199 (inactive) | -0.284 (inactive) | 0.83
CCCCC=C[C@@H](NC(=O)c1ccccc1)c1ccccc1 | -0.275 | -0.598 (inactive) | -0.287 (inactive) | 0.969 (inactive) | 1.39 (inactive) | 1.89 | 0.162 | 0.128 | 0.0135 | -0.863 | -2.36 (inactive) | 0.0538 | 0.318 (inactive) | 0.279 (inactive) | 0.893 (inactive) | 0.765 (inactive) | 0.442 | -0.474 (inactive) | -2.77 (inactive) | -2.28
[N-]=[N+]=NCc1ccccc1[C@@H]1OC(c2ccc(OCCCO)cc2)=N[C@]1(Cc1ccccc1)C(=O)NCCN1CCOCC1 | 0.629 | -2.31 (inactive) | 0.0636 (inactive) | 2.76 (inactive) | -0.808 (inactive) | 0.686 | 0.386 | 0.0739 | 0.818 | 0.0392 | 0.745 (inactive) | 0.345 | 18 (active) | 3.55 (inactive) | 1.97 (inactive) | 1.13 (inactive) | -0.408 | -3.16 (inactive) | 2.14 (inactive) | 0.838
